Screens deposited in PubChem BioAssay by National Center for Advancing Translational Sciences (NCATS).
ATXN2 expr inh: reduces ATXN2 reporter expression in HEK-293 cells | hit rate 0.72% among 360,000 | HEK-293 ATXN2-luciferase reporter, luminescence, 24 h | Potency, µM (highest dose often 57 µM), hits mostly inhibitors; further: nearly all actives have a fitted effect of over 55% in size
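ATXN2-luciferase reporter cells (luciferase flanked by upstream and downstream ATXN2 gene portions) were treated 24 h at 37 °C with compounds at up to 57 uM. SteadyGlo luminescence gave expression; GF-AFC fluorescence gave viability.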
Integrin act MD: integrin-mediated muscular dystrophy alleviation activation. alpha7betagal myoblasts, beta-gal FDG fluorescence, 48 h. hit rate 0.064% among 350,000. Potency, µM (doses to about 38.3 µM), usual class: activators; further: nearly all actives have a fitted effect of over 60% in size
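Alpha7betagal+/- myoblasts (passage 13) were plated 16-24 hr, then exposed to compounds (1:260 dilution of DMSO stock) for 48 hours at 37C. After MPER lysis, β-galactosidase reporter activity was read as FDG fluorescence (ex 480/em 540) after 30 minutes.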
ATXN viability: reduces viability in counter-screen for ATXN expression inhibitors; hit rate 0.49% among 400,000; S2 cells (HEK-293 line with an ATXN2-luciferase reporter) viability, CellTiter-Fluor protease fluorescence, 24 h; Potency, µM (series often up to 56.7 µM), most hits filed as cytotoxic; further: nearly all actives have a fitted effect of over 40% in size
IL1B secr inh: inflammasome signaling inhibition, IL-1 beta readout; hit rate 4.7% among 360,000; activity change, % at 57.5 µM; THP-1 LPS/ATP IL-1B secretion, AlphaLISA, 16 h; hits give low values; in the data active means activity change below about -50%; inconclusive means mostly about -30% to -49%
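THP-1 cells pretreated 1 hr with compounds (up to 57.5 uM final), then stimulated with LPS (250 ng/mL final) plus ATP (1.25 mM final); secreted IL-1B measured by AlphaLISA after 16 hr, decreased signal indicating inhibition.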
DRD3 antagonist: antagonists of human D3 dopamine receptor; P35462; D3R cells, DiscoveRx beta-arrestin luminescence, antagonist mode; hits give low values; max response, negative = inhibition, %; hit rate 2.5% among 360,000; AID 652054; in the data active means max response below about -50%; inconclusive means no clear call, values can overlap the other calls
Target sequence (P35462 whole entry, looked up): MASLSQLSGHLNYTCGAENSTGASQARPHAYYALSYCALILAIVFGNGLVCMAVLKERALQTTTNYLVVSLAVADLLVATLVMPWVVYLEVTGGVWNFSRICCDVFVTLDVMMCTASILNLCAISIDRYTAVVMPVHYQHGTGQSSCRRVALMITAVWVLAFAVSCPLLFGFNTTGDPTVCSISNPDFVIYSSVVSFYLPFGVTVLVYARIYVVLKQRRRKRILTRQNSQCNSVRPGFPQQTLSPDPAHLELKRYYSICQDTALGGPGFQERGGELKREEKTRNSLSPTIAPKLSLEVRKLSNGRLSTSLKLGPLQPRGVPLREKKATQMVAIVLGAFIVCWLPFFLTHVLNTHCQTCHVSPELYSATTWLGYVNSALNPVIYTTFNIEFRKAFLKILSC
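Cells plated overnight at 1500 cells/well, then exposed to library compounds with dopamine controls for 90 minutes at 37 degrees C. DiscoveRx reagent added for 30–60 minutes at room temperature; luminescence read, quantitative HTS format.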
D3 ag: activates the human D3 dopamine receptor; AID 652048; max activation, %; P35462; hit rate 0.58% among 410,000; D3R DiscoveRx beta-arrestin cells, luminescence, 90 min; in the data active means max activation above about 30%
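Cells at 1500/well, incubated overnight, then treated with pinned compounds (dopamine as control) for 90 min at 37 degrees C. DiscoveRx reagent added for 30 - 60 minutes at room temperature; luminescence read.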
A number is an active result. Rows were chosen to be rich in hits. Some 7% of all compounds tested hit in one or more screens of this group. Unless noted, the call rests on the fitted dose curve; in most records, active means well fitted curve in the direction sought with a large enough effect; inconclusive means small, poorly fitted or top-dose-only effect, or another doubt; inactive means no such curve, though single readings can be large; an effect the other way counts as inactive or inconclusive.

How did Clc1ccc(C=NN2CCCCCC2)cc1Cl do in these assays?
ATXN2 expr inh: inactive; Integrin act MD: inactive; ATXN viability: inactive; IL1B secr inh: inactive; DRD3 antagonist: inactive; D3 ag: inactive

How did CCOCCCN(C)C1CCN(C(=O)c2oc3ccccc3c2NC(=O)Cc2ccc(F)cc2)CC1 do in these assays?
ATXN2 expr inh: inactive; Integrin act MD: inactive; ATXN viability: inactive; IL1B secr inh: inactive; DRD3 antagonist: -71; D3 ag: inactive

Results for CCCCn1nnnc1C(c1cccs1)N1CCN(C/C=C/c2ccccc2)CC1 (stereo not given) ?
ATXN2 expr inh: inactive; ATXN viability: inconclusive; IL1B secr inh: inactive; DRD3 antagonist: inconclusive; D3 ag: inactive

What do the screens show for `O=C(Nc1ccc([N+](=O)[O-])cc1)NN1CCCCCC1`?
ATXN2 expr inh: inactive; Integrin act MD: inactive; ATXN viability: inactive; IL1B secr inh: -99; DRD3 antagonist: inactive; D3 ag: inactive

What do the screens show for `Cc1nn(Cc2c(F)c(F)c(F)c(F)c2F)c(C)c1NC(=O)c1ccc(COc2ccc(Cl)cc2Cl)o1`?
ATXN2 expr inh: 20µM; Integrin act MD: inactive; ATXN viability: inactive; IL1B secr inh: -63.2; DRD3 antagonist: inactive; D3 ag: inactive

How did CNC(=O)CN(c1ccc(Oc2ccccc2)cc1)S(=O)(=O)c1ccc(C)cc1 do in these assays?
ATXN2 expr inh: inactive; Integrin act MD: inactive; ATXN viability: inconclusive; IL1B secr inh: inactive; DRD3 antagonist: inactive; D3 ag: inactive

What do the screens show for `Cc1cccnc1C(c1ccc(F)cc1)N(C)C(=O)C1CCN(CCOc2ccc(Cl)cc2Cl)CC1` (stereo not given)?
ATXN2 expr inh: 32µM; ATXN viability: 28µM; IL1B secr inh: -56; DRD3 antagonist: -74; D3 ag: inactive

What do the screens show for `CC(=O)Nc1ccc(C(=O)N2CC(=O)NC(=O)C2)cc1`?
ATXN2 expr inh: inactive; Integrin act MD: inactive; ATXN viability: inactive; DRD3 antagonist: inactive; D3 ag: inactive

What do the screens show for `CN(C)c1ccc(C(CNC(=O)c2ccccc2)c2c[nH]c3ccccc23)cc1` (stereo not given)?
ATXN2 expr inh: inactive; Integrin act MD: inactive; ATXN viability: inactive; IL1B secr inh: -54; DRD3 antagonist: inactive; D3 ag: inactive

Results for NC(CCc1ccccc1)c1csc(NC(=O)Nc2cccc(Cl)c2)n1 (stereo not given) ?
ATXN2 expr inh: 20µM; ATXN viability: 28µM; IL1B secr inh: -61; DRD3 antagonist: inactive; D3 ag: inactive

Results for Clc1ccc(-c2nnc(Sc3nc4ccccc4o3)c3ccccc23)cc1 ?
ATXN2 expr inh: inconclusive; Integrin act MD: inactive; ATXN viability: inconclusive; IL1B secr inh: -104; DRD3 antagonist: inconclusive; D3 ag: inactive

Results for N#CC(C#N)=NNc1ccc2cn[nH]c2c1 ?
ATXN2 expr inh: inconclusive; ATXN viability: 16µM; IL1B secr inh: -86; DRD3 antagonist: inactive; D3 ag: inactive

Results for COC(=O)[C@]12CCCCC=C1N(CCC1=CCCCC1)C(=O)[C@H](CC(=O)NCCc1ccccc1OC)C2 ?
ATXN2 expr inh: inconclusive; IL1B secr inh: -52; DRD3 antagonist: inactive; D3 ag: inactive

What do the screens show for `CCc1ccc(-c2nc(CN3CCC(C(=O)N4CCN(c5ccccn5)CC4)CC3)c(C)o2)cc1`?
Integrin act MD: inactive; IL1B secr inh: -52.7; DRD3 antagonist: inactive; D3 ag: inactive

How did O=C(c1ccc(N2CCN(C(=O)c3ccccc3)CC2)cc1)c1cccc(F)c1 do in these assays?
ATXN2 expr inh: inconclusive; Integrin act MD: inactive; ATXN viability: inactive; IL1B secr inh: -76.9; DRD3 antagonist: inactive; D3 ag: inactive

How did CCOc1ccccc1CN1CCN(S(=O)(=O)CC)CC1 do in these assays?
ATXN2 expr inh: inactive; Integrin act MD: inactive; ATXN viability: inactive; IL1B secr inh: inactive; DRD3 antagonist: -50.8; D3 ag: inactive

How did CCOCCCNC(=O)c1c(N)n(-c2ccc(S(N)(=O)=O)cc2)c2nc3ccccc3nc12 do in these assays?
ATXN2 expr inh: inactive; Integrin act MD: inactive; ATXN viability: inactive; IL1B secr inh: inactive; DRD3 antagonist: inactive; D3 ag: inactive

Results for O=C1CC2(CCN(C(=O)c3ccc([N+](=O)[O-])cc3)CC2)Oc2ccccc21 ?
ATXN2 expr inh: inactive; Integrin act MD: inactive; ATXN viability: inactive; IL1B secr inh: inactive; DRD3 antagonist: inactive; D3 ag: inactive

What do the screens show for `Cc1cccc(OCC2Cn3c(nc4c3c(=O)[nH]c(=O)n4C)O2)c1` (stereo not given)?
ATXN2 expr inh: inactive; Integrin act MD: inactive; IL1B secr inh: inactive; DRD3 antagonist: inactive; D3 ag: inactive

Results for CCN(CC)S(=O)(=O)c1ccc(-c2nnc(SCc3nnc(-c4ccc(C)cc4)o3)n2CC)cc1 ?
Integrin act MD: inactive; IL1B secr inh: inactive; DRD3 antagonist: inactive; D3 ag: inactive

How did c1ccc(CNCCC(Cc2ccccc2)c2ccco2)cc1 (stereo not given) do in these assays?
ATXN2 expr inh: inactive; Integrin act MD: inactive; ATXN viability: inactive; IL1B secr inh: -80; DRD3 antagonist: inactive; D3 ag: inactive

Results for O=c1c(Cc2ccc(F)cc2)c(O)ccn1CCc1ccccn1 ?
ATXN2 expr inh: inactive; Integrin act MD: inactive; ATXN viability: inconclusive; IL1B secr inh: inactive; DRD3 antagonist: inactive; D3 ag: inactive

Results for CCOc1ccc2nc3sc(C(=O)N4CCOCC4)c(N)c3cc2c1 ?
ATXN2 expr inh: inactive; Integrin act MD: inactive; IL1B secr inh: inconclusive; DRD3 antagonist: inactive; D3 ag: inactive

Results for COc1ccc(C2C(C(=O)NCc3ccco3)c3ccccc3C(=O)N2C)cc1 (stereo not given) ?
ATXN2 expr inh: inactive; Integrin act MD: inactive; ATXN viability: inactive; IL1B secr inh: inactive; DRD3 antagonist: inactive; D3 ag: inactive

What do the screens show for `COc1ccccc1C1CCN(Cc2ccc(C)cc2)CC1`?
ATXN2 expr inh: inactive; Integrin act MD: inactive; ATXN viability: inactive; IL1B secr inh: inactive; DRD3 antagonist: inconclusive; D3 ag: inactive

Results for CCCOc1ccc(CSc2ncn[nH]2)cc1 ?
ATXN2 expr inh: inactive; Integrin act MD: inactive; ATXN viability: inconclusive; IL1B secr inh: inactive; DRD3 antagonist: -81.8; D3 ag: inactive

What do the screens show for `COc1ccc(-c2ccc3oc(-c4ccc(OC)cc4)c(-c4ccc(OC)cc4)c3c2)cc1`?
ATXN2 expr inh: inactive; Integrin act MD: inactive; ATXN viability: inactive; IL1B secr inh: inactive; DRD3 antagonist: inactive; D3 ag: 71.8

What do the screens show for `COC(=O)c1cccc(S(=O)(=O)N2CCN(c3nc4ccccc4s3)CC2)c1`?
ATXN2 expr inh: inactive; Integrin act MD: inactive; ATXN viability: inactive; IL1B secr inh: inactive; DRD3 antagonist: -68.1; D3 ag: inactive
